In the library only some 0.76% were active in any assay of this set; here they are far more common.
Vc quorum ag = inducers of Vibrio cholerae quorum light production without autoinducers; V. cholerae BH1578 lux reporter, luminescence, 6 h; AID 588436; actives 0.16% (n = 350,000); activation, % at 18.7 µM; in the data active = activation mostly above about 9.7%, no sharp cut-off; inconclusive = no clear call, values can overlap the other calls; inactive = mostly below about 3.7%
Mtb betalactam = beta-lactam sensitization of Mtb H37Rv; M. tuberculosis H37Rv growth with meropenem, percent inhibition; inhibition, % at 25 µM; actives 0.27% (n = 330,000); AID 434955; call rule not given here;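 note: growth measured after seven days incubation then overnight dye step; 0% = bacteria only wells and 100% = bacteria with antibiotic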
Mtb UGM inh = blocks M. tuberculosis UGM enzyme | actives 0.06% (n = 320,000) | inhibition, % at 10 µM | AID 504406 | purified UGM, fluorescence polarization probe displacement; in the data active = inhibition above about 10%, passing the limit was not always enough; inconclusive = no clear call, values can overlap the other calls
Rv3671c inh = inhibitors of M. tuberculosis serine protease Rv3671c; actives 0.048% (n = 320,000); AID 2606; P9WHR9; inhibition, % at 5.96 µM; in the data active = inhibition above about 38%;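 note: extracellular domain of Rv3671c used as enzyme; 0% = enzyme with DMSO and 100% = no enzyme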
Target sequence (P9WHR9 whole entry, looked up, the tested form may be a part): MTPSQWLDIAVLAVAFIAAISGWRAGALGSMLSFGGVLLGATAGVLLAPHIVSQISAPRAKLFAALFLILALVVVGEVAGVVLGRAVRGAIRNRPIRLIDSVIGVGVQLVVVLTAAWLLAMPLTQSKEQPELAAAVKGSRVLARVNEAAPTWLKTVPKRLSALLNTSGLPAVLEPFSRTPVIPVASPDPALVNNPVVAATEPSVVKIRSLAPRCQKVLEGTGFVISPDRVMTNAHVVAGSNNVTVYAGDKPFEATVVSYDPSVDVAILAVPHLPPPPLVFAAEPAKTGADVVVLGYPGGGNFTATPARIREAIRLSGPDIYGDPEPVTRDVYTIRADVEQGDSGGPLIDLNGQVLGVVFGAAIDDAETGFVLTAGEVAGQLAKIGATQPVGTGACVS
FadD28 binding = inhibitors of Mycobacterium tuberculosis FadD28 bisubstrate binding | FadD28 bisubstrate probe binding, fluorescence polarization | inhibition, % at 12.5 µM | actives 0.22% (n = 360,000) | AID 588549; in the data active = inhibition above about 8.5%, passing the limit was not always enough; inconclusive = no clear call, values can overlap the other calls
PrP 5UTR inh = inhibition of PrP 5' UTR reporter expression. cell-based PrP 5' UTR mRNA reporter, plate reader. inhibition, % (test concentration not listed). actives 0.35% (n = 340,000). AID 488862; in the data active = inhibition above about 52%; note: 0 = median of the neutral control wells
PrP UTR cherry = prion 5' UTR mRNA inhibition, cherry-pick retest. shares compounds with PrP 5UTR inh. cell-based prion protein 5' UTR reporter, plate reader. inhibition, % at 2.5 µM. actives 48% (n = 1,100); in the data active = inhibition above about 54%; inconclusive = no clear call, values can overlap the other calls
Active calls of the source: *; i = inactive; ? = inconclusive; . = not tested or not shown.

SMILES | Vc quorum ag | Mtb betalactam | Mtb UGM inh | Rv3671c inh | FadD28 binding | PrP 5UTR inh | PrP UTR cherry
CN(C)c1ccc(/C=C2\SC(=O)N(CCc3nnc(N)s3)C2=O)cc1 | 0 | 19 | -1 | -14 | -1 | 56* | 76*
CCOc1cc(S(=O)(=O)NC2CC2)c(OCC)cc1-n1cnnn1 | i | -1 | 0 | -6 | -5 | -19 | .
CC1Cc2cc(S(=O)(=O)N3CCCC(C(=O)N4CCCCC4)C3)ccc2N1C(=O)C1CC1 (stereo not drawn) | -3 | -12 | -1 | 2 | -4 | -29 | .
O=C(Cn1ccc2ccccc2c1=O)NCCC(=O)Nc1cccc(Cl)c1 | -3 | 5 | -1 | 0 | -3 | -21 | .
O=[N+]([O-])c1cccc(-c2csc(Nc3ccccc3)n2)c1 | 0 | 96 | 0 | -2 | -1 | -77 | .
CC(C)(C)CN1CCN(CC#Cc2ccccc2)CC1CCO (stereo not drawn) | i | 6 | -1 | -1 | -2 | -28 | .
CC1(C)Cc2c(sc3nc(C4CC4)n(N)c(=O)c23)CO1 | i | 0 | -4 | -10 | -4 | -12 | .
Cc1ccc(/C=N/Nc2nc3ccccc3[nH]2)s1 | 0 | 7 | 1 | -1 | -2 | -83 | .
Cc1c(/C=N\NC(=O)C2COc3ccccc3O2)c2ccccc2n1C (stereo not drawn) | 0 | -1 | 0 | -7 | -2 | 67* | 83*
O=C1NC2C(=CC(O)C(O)C2O)c2cc3c(c(O)c21)OCO3 (stereo not drawn) | i | . | . | . | -1 | 88* | 95*
Cc1ccc(-n2c(SCC(=O)Nc3ccc4c5c(cccc35)CC4)nc(O)c(C)c2=O)cc1 | 0 | -14 | 3 | 1 | 1 | -7 | .
CC(=O)Nc1ccc2nc(-c3ccccn3)[nH]c2c1 | i | -4 | 5 | -2 | 0 | -58 | .
O=C(Nc1nc2ccccc2[nH]1)c1ccccc1F | i | . | -1 | -4 | -4 | 85* | 85*
Cc1ccc(-n2[nH]c(=O)c(-c3ccccn3)c2C)cc1 | i | 46 | 2 | 8 | -2 | 72* | 68*
Cc1cc(NC(=O)c2ccc(C)c([N+](=O)[O-])c2)no1 | -6 | 3 | 0 | -3 | -1 | -15 | .
CCOC(=O)N1CCN(C(=O)c2c(N)no[n+]2[O-])CC1 | 1 | -3 | 3 | 6 | -1 | -5 | .
O=C(CSc1nnc(CNC(=O)c2cccs2)o1)NCC1CCCO1 (stereo not drawn) | i | 1 | 0 | -3 | -4 | -17 | .
CSc1ccc(CN2C(=O)C(F)(F)Oc3c(C(C)=O)cccc32)cc1 | i | . | . | . | -3 | . | .
CCCCNc1c(C(=O)OCC)c(=O)[nH]c2ccccc12 | 0 | 1 | 2 | -2 | -1 | -7 | .
CCCOC(=O)c1[nH]c2c(c1C)C(=O)CC(c1ccc(OC)c(OC)c1)C2 (stereo not drawn) | -1 | 4 | . | -3 | -1 | -11 | .
O=[N+]([O-])c1cccc2nc3ccccc3c(NCCCn3ccnc3[N+](=O)[O-])c12 | 6 | . | . | . | -1 | 87* | 95*
COc1cc(/C=N/NC(=O)COc2ccc(-n3cnnn3)cc2)ccc1OCC(N)=O | 0 | -4 | 4 | -2 | -2 | -3 | .
COc1ccc(NC(=O)C/C(C)=N/NC(=O)c2ccncc2)c([N+](=O)[O-])c1 | 0 | 99 | 0 | -4 | 2 | 54* | -17
CCOCCOC(=O)c1[nH]c2c(c1C)C(=O)CC(c1ccccc1)C2 (stereo not drawn) | i | 4 | -1 | -3 | -1 | 81* | 91*
O=C(O)c1cccc(COc2ccccc2Cl)c1 | 1 | -11 | 0 | -4 | -2 | 69* | 83*
SMILES | Vc quorum ag | Mtb betalactam | Mtb UGM inh | Rv3671c inh | FadD28 binding | PrP 5UTR inh | PrP UTR cherry
C[C@H]1O[C@@H](OC2CC[C@]3(C=O)[C@H]4CC[C@]5(C)[C@@H](C6=CC(=O)OC6)CC[C@]5(O)[C@@H]4CC[C@]3(O)C2)CC2OC(C)(C)OC21 (stereo partly drawn) | i | -6 | 2 | 0 | -1 | 84* | 85*
COc1ccc(Nc2nc(-c3c(C)nc4ncccn34)cs2)cc1 | i | . | . | . | 5 | 65* | 87*
CN(C)c1ccc(/C=N/Nc2cccc(C(=O)O)c2)cc1 | 0 | 5 | 1 | -2 | 1 | 93* | 92*
Nc1ccc(Cn2ccc3c4c(N)nc(N)nc4ccc32)cc1 | -2 | . | . | . | -3 | 62* | -11
O=C(O)CCCN1C(=O)/C(=C\c2ccco2)SC1=S | -1 | . | . | . | 5 | -6 | .
O=c1oc2ccccc2c(Cl)c1CN1CCCCC1 | 0 | -1 | 2 | -11 | -1 | -34 | .
CC(C)[C@H](NC(=O)c1ccccc1F)C(=O)NC1CCCCC1 | 0 | 0 | 0 | 4 | -1 | -21 | .
Cc1cc(C(=O)CN2C(=O)c3ccccc3S2(=O)=O)c(C)n1C(C)C | -1 | -4 | -1 | 8 | -3 | 60* | 64*
CC(C)(C)c1ccc(/C=N/Nc2cccc(C(=O)O)c2)cc1 | 0 | -2 | 1 | -3 | 2 | 60* | 54*
COc1ccc(NC2CCCN(C(=O)c3cc(C)nc4cc(F)ccc34)C2)cc1 (stereo not drawn) | 0 | 1 | 0 | 1 | -1 | 6 | .
O=C(COc1ccc(Cl)cc1)NCC(=O)N/N=C/c1cccs1 | 0 | -2 | 2 | 7 | -1 | 63* | -6
CCOC(=O)c1nn(-c2ccc(Cl)cc2)cc1O | i | 92 | 9 | -21 | 0 | -26 | .
CC1(C)CC[C@]2(C(=O)n3ccnc3)CC[C@]3(C)[C@H](C(=O)C=C4[C@@]5(C)C=C(C#N)C(=O)C(C)(C)[C@@H]5CC[C@]43C)[C@@H]2C1 | i | . | . | . | 0 | 94* | 97*
COc1ccc(NC(=O)C2(S(=O)(=O)c3ccc(C)cc3)CC2)cc1OC | 0 | 0 | -2 | 3 | -1 | -7 | .
Cc1ccc(NC(C#N)c2ccccc2OCc2ccccc2)cc1 (stereo not drawn) | -1 | 10 | -4 | 2 | 3 | -52 | .
N[C@@H](Cc1ccccc1)C(=O)N1C[C@H]2C[C@@H](C1)c1cccc(=O)n1C2 | -1 | -5 | 2 | -3 | 0 | 67* | -12
Cn1cc(/C=N\NC(=O)C2COc3ccccc3O2)c2ccccc21 (stereo not drawn) | . | 9 | 1 | -8 | . | . | .
Cc1cc(C(=O)COC(=O)c2ccccc2O)c(C)n1Cc1cccs1 | i | -3 | -2 | -9 | 0 | 91* | 80*
CCc1ccc2c(c1)c1nnc(NN)nc1n2C | 1 | 1 | -4 | 1 | -1 | -3 | .
COc1ccccc1[C@H]1C(c2cccc(Cl)c2)=NN(c2ccccc2)[C@@H]1CO | i | . | . | . | 0 | 72* | -5

Screens deposited in PubChem BioAssay by several laboratories.
